Consider 15 compounds from PubChem BioAssay (NCATS).

Assay [1] can be described thus: S16 Schwann cell viability assay (CellTiter-Glo assay) (AID 624031).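 Also: cellular ATP luminescence as a viability measure; nearly all actives have a fitted effect of over 70% in size.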 In short, it runs like this: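 Native S16 rat Schwann cells, 500-750 cells/well in DMEM with 10% FBS, dosed with compound after overnight culture and incubated 24h at 37 degree Celsius/5% CO2. Viability by CellTiter-Glo luminescence; % activity normalized to no-cell wells and DMSO-treated cells.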

For assay [2], the system named is AA1029. Briefly: qHTS profiling for inhibitors of Plasmodium falciparum proliferation (AID 504749). Also: nearly all actives have a fitted effect of over 60% in size. Also: potency is read from the fitted curve at half-maximal effect. The note with it: P. falciparum in erythrocytes, SYBR Green DNA, 72 h; series mostly up to 28.7 µM. In short, it runs like this:
(§1)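 Three-day growth assay of blood-stage parasites in erythrocytes (0.3% parasitemia, 2.5% hematocrit) at 37 C, 5% CO2, quantified by SYBR Green DNA staining after overnight detergent lysis.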
Background: qHTS replaces the single test concentration by a dilution series.

For assay [3], the system named is AS120. The description is as above. As to conditions: P. falciparum in erythrocytes, SYBR Green DNA, 72 h; series mostly up to 28.7 µM. In short, it runs like this:
as §1

The test system of assay [4] is ATS189. The description is as above. As to conditions: P. falciparum in erythrocytes, SYBR Green DNA, 72 h; series mostly up to 28.7 µM. In short, it runs like this: as §1
Assay [5] has as its system CP194. The description is as above. As to conditions: P. falciparum in erythrocytes, SYBR Green DNA, 72 h; series mostly up to 28.7 µM. In short, it runs like this: as §1
Assay [6] concerns CP201. Described as above. The note with it: P. falciparum in erythrocytes, SYBR Green DNA, 72 h; series mostly up to 28.7 µM. In short, it runs like this:
as §1

In assay [7] the test system is CP203. The description is as above. As to conditions: P. falciparum in erythrocytes, SYBR Green DNA, 72 h; series mostly up to 28.7 µM. In short, it runs like this:
as §1

Assay [8] has as its system CP215. The assay is described as above. As to conditions: P. falciparum in erythrocytes, SYBR Green DNA, 72 h; series mostly up to 28.7 µM. In short, it runs like this:
as §1

In assay [9] the test system is CP237. Described as above. The note with it: P. falciparum in erythrocytes, SYBR Green DNA, 72 h; series mostly up to 28.7 µM. In short, it runs like this:
as §1

For assay [10], the system named is CP252. The assay is described as above. The note with it: P. falciparum in erythrocytes, SYBR Green DNA, 72 h; series mostly up to 28.7 µM. In short, it runs like this:
as §1

The test system of assay [11] is CP256. The assay is described as above. As to conditions: P. falciparum in erythrocytes, SYBR Green DNA, 72 h; series mostly up to 28.7 µM. In short, it runs like this:
as §1

Assay [12] concerns CP265. The description is as above. As to conditions: P. falciparum in erythrocytes, SYBR Green DNA, 72 h; series mostly up to 28.7 µM. In short, it runs like this: as §1
In assay [13] the test system is CP266. The description is as above. The note with it: P. falciparum in erythrocytes, SYBR Green DNA, 72 h; series mostly up to 28.7 µM. In short, it runs like this: as §1
Assay [14] relates to CP268. The assay is described as above. The note with it: P. falciparum in erythrocytes, SYBR Green DNA, 72 h; series mostly up to 28.7 µM. In short, it runs like this: as §1
Assay [15] deals with CP291. The assay is described as above. The note with it: P. falciparum in erythrocytes, SYBR Green DNA, 72 h; series mostly up to 28.7 µM. In short, it runs like this:
as §1

The test system of assay [16] is CP297. The assay is described as above. As to conditions: P. falciparum in erythrocytes, SYBR Green DNA, 72 h; series mostly up to 28.7 µM. In short, it runs like this: as §1
The test system of assay [17] is CP329. The assay is described as above. As to conditions: P. falciparum in erythrocytes, SYBR Green DNA, 72 h; series mostly up to 28.7 µM. In short, it runs like this:
as §1

In assay [18] the test system is ECU. The assay is described as above. As to conditions: P. falciparum in erythrocytes, SYBR Green DNA, 72 h; series mostly up to 28.7 µM. In short, it runs like this: as §1
In assay [19] the test system is PC15. The description is as above. The note with it: P. falciparum in erythrocytes, SYBR Green DNA, 72 h; series mostly up to 28.7 µM. In short, it runs like this:
as §1

Assay [20] deals with TAB109. Described as above. As to conditions: P. falciparum in erythrocytes, SYBR Green DNA, 72 h; series mostly up to 28.7 µM. In short, it runs like this:
as §1

Each structure is given as a SMILES string. Inconclusive results are not listed. The source made the active and inactive calls. Calls follow the shape of the dose curve; as a rule, active = well fitted curve in the direction sought with a large enough effect; inconclusive = small, poorly fitted or top-dose-only effect, or another doubt; inactive = no such curve, though single readings can be large; an effect the other way counts as inactive or inconclusive.

As to `CC(=O)CC(c1ccccc1)C1C(=O)Oc2ccccc2C1=O` (stereo unspecified), the Potency entry in assay [1], in [2], in [3], in assay [4], in [5] and in assay [6] was “inactive” in each case. The Potency entry in assay [7], in assay [8], in assay [9], in assay [10], in [11] and in assay [12] was “inactive” in each case. The Potency entry in assay [13], in assay [14], in assay [15], in [16], in assay [17] and in assay [18] was “inactive” in each case. Further, the Potency result in assay [19] and in assay [20] was “inactive” in each case.
Consider `Nc1nc2[nH]cc(CCc3ccc(C(=O)NC(CCC(=O)O)C(=O)O)cc3)c2c(=O)[nH]1` (stereo unspecified), for which, in [1], the Potency entry is “inactive”. In addition, the Potency in [4] is 0.224 µM (active); in [5] it was 3.79 µM (active); in assay [8], 0.601 µM (active); in assay [9], 0.0794 µM (active); in assay [10], 0.158 µM (active); in [11], 0.224 µM (active). Further, the Potency in [16] is 0.239 µM (active); in [17], 1.2 µM (active); in assay [18] it was 0.199 µM (active); in assay [20], 11.2 µM (active).
With `NC(C(=O)O)C(O)c1ccc(O)c(O)c1` (stereo unspecified), in assay [16], the Potency was 16.9 µM (active). The Potency entry in assay [19] is “inactive”.
As to `C=C1/C(=C\C=C2/CCC[C@]3(C)[C@@H]([C@H](C)/C=C/[C@@H](O)C4CC4)CC[C@@H]23)C[C@@H](O)C[C@@H]1O`, the Potency entry in assay [1], in assay [2], in assay [4], in assay [5], in assay [6] and in assay [7] was “inactive” throughout. Besides, the Potency entry in assay [8], in assay [9], in [10], in assay [11], in [13] and in assay [14] was “inactive” throughout. Besides, the Potency result in assay [16], in assay [17], in assay [18], in assay [19] and in [20] was “inactive” in each case.
In the case of `O=C1Oc2ccccc2C(=O)C1C(CC(O)c1ccc(-c2ccc(Br)cc2)cc1)c1ccccc1` (stereo unspecified), the Potency result in assay [1], in assay [2], in assay [3], in assay [5], in assay [6] and in [7] was “inactive” in each case. The Potency entry in [8], in assay [9], in assay [10], in assay [12], in [13] and in assay [14] was “inactive” each time. Moreover, the Potency entry in assay [15], in assay [16], in assay [17], in assay [19] and in assay [20] was “inactive” throughout.
For `Cc1cnc(NC(=O)C2C(=O)c3ccccc3S(=O)(=O)N2C)s1` (stereo unspecified), the Potency entry in assay [1], in [2], in assay [3], in assay [4], in assay [5] and in assay [6] was “inactive” in each case. The Potency entry in assay [7], in [8], in assay [9], in [10], in [11] and in assay [12] was “inactive” throughout. The Potency result in assay [14], in [15], in assay [16], in assay [17], in [18] and in assay [19] was “inactive” in each case. The Potency result in [20] is “inactive”.
With `CN(C)CC[C@@](O)(c1ccccc1)c1ccccc1Cl`, the Potency in [2] is 4.47 µM (active); in assay [3] it was 8.91 µM (active); in assay [4] it was 5.62 µM (active); in assay [5], 7.57 µM (active); in [9], 1.41 µM (active); in [10], 11.2 µM (active). Moreover, the Potency in assay [11] is 5.62 µM (active); in assay [12], 7.08 µM (active); in assay [14], 13.5 µM (active); in assay [16], 5.36 µM (active); in [18] it was 7.94 µM (active); in assay [19] it was 7.08 µM (active). Further, the Potency in [20] is 7.08 µM (active).
For the compound `CC1OC(OC2C(O)CC(OC3C(O)CC(OC4CCC5(C)C(CCC6C5CCC5(C)C(C7=CC(=O)OC7)CCC65O)C4)OC3C)OC2C)CC(O)C1O` (stereo unspecified), the Potency result in assay [1], in assay [2], in assay [3], in assay [4], in [6] and in [7] was “inactive” each time. For the same compound, the Potency result in [8], in assay [10], in assay [11], in assay [12], in assay [13] and in assay [14] was “inactive” each time. The Potency entry in assay [15], in [16], in assay [17], in [18] and in [20] was “inactive” in each case.
In the case of `Cc1cc(O)c2c(c1)OC1(C)CCC3C(C)(C)CCCC34COC2C14` (stereo unspecified), the Potency in assay [2] is 10 µM (active). Further, the Potency result in [6], in assay [11], in assay [15] and in assay [17] was “inactive” each time.
With `CCOc1ccccc1O[C@@H](c1ccccc1)[C@@H]1CNCCO1`, the Potency entry in assay [1], in assay [6], in [8], in assay [13], in assay [14] and in [15] was “inactive” in each case. Moreover, the Potency entry in [17] is “inactive”. For the same compound, the Potency in assay [2] was 5.62 µM (active); in [3], 11.2 µM (active); in [18], 7.94 µM (active).
Turning to `C=C1C(n2cnc3c(=O)[nH]c(N)nc32)C[C@H](O)[C@H]1CO` (stereo partly specified), the Potency result in assay [1], in [2], in assay [3], in [4], in [5] and in [6] was “inactive” each time. The Potency entry in assay [8], in [9], in [10], in assay [12], in assay [13] and in assay [16] was “inactive” in each case. The Potency result in assay [17] and in [18] was “inactive” in each case.
In the case of `C=C1CC[C@H](O)C/C1=C/C=C1\CCC[C@]2(C)[C@@H]([C@H](C)CCCC(C)(C)O)CC[C@@H]12`, the Potency in assay [2] is 12.6 µM (active); in assay [3], 10 µM (active); in assay [16] it was 13.5 µM (active); in assay [18], 12.6 µM (active). In addition, the Potency result in assay [5], in assay [6], in assay [7], in assay [13], in assay [14] and in assay [15] was “inactive” in each case. For the same compound, the Potency result in assay [17] is “inactive”.
On to `C#C[C@@]1(O)CC[C@@H]2[C@H]3CCC4=C/C(=N\O)CC[C@H]4[C@@H]3CC[C@]21CC`, for which the Potency result in assay [1], in assay [2], in [3], in assay [4], in assay [6] and in [7] was “inactive” each time. The Potency result in [8], in assay [9], in [10], in [11], in [12] and in [13] was “inactive” throughout. Besides, the Potency result in assay [14], in assay [15], in assay [16], in [17], in [18] and in assay [19] was “inactive” each time. Moreover, in assay [20], the Potency result was “inactive”.
Consider `C#C[C@]1(O)CC[C@H]2[C@H]3[C@H](CC[C@@]21C)C1=C(CC(=O)CC1)C[C@@H]3C`, for which the Potency result in assay [2], in assay [3], in assay [4], in assay [5], in assay [6] and in [7] was “inactive” each time. In addition, the Potency result in assay [8], in [9], in [10], in assay [11], in [12] and in [13] was “inactive” in each case. Also, the Potency result in assay [14], in [15], in assay [16], in [17], in assay [18] and in [19] was “inactive” each time. The Potency result in assay [20] was “inactive”.
Consider `CC1=C[C@@H](O)CC(C)(C)[C@@H]1/C=C/C(C)=C/C=C/C(C)=C/C=C/C=C(C)/C=C/C=C(C)/C=C/C1=C(C)C[C@H](O)CC1(C)C`, for which the Potency result in assay [1], in [4], in [5], in assay [6], in [7] and in [10] was “inactive” each time. The Potency result in assay [11], in assay [13], in assay [14], in [15], in [17] and in assay [20] was “inactive” each time.
